# In the supplement of paper PMC9262897, “Low-cost anti-mycobacterial drug discovery using engineered E. coli” (Nature Communications, 2022):
# Structures can show the parent of a compound that is named as a salt. ± gives the standard deviation of the averaged measurements.
# System: E. coli TESEC Alr+ wild-type control
# Experiment: growth (OD600 after 10 h); higher = more growth (less inhibition)
# Details: compound 0.1 mM; raw OD600 reference: median of DMSO wells 0.49, cell-free background 0.052
# Protocol: (§1)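 TESEC Mtb Alr E. coli (ΔaraC ΔtolC ΔentC Δalr ΔdadX, arabinose-inducible Mtb Alr) or the Alr+ wild-type control strain, grown in defined M9-fructose medium without D-alanine in 96-well plates with Prestwick library compounds at 0.1 mM and 1% DMSO. Low Alr induction is 0.1 µM arabinose and high induction is 10 mM arabinose.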
row,Structure (SMILES),growth
1,CN(C)CC/C=C1\c2ccccc2CSc2ccccc21 [Dosulepin hydrochloride],0.425 ± 0.028
2,CCOc1nc2cccc(C(=O)O)c2n1Cc1ccc(-c2ccccc2-c2nnn[nH]2)cc1 [Candesartan],0.642 ± 0.092
3,CCc1cc(C(N)=S)ccn1 [Ethionamide],0.583 ± 0.11
4,CN(C)CCCC1(c2ccc(F)cc2)OCc2cc(C#N)ccc21 (configuration not stated) [Citalopram Hydrobromide],0.476 ± 0.068
5,Cn1c(=O)c2c(ncn2C)n(C)c1=O [Caffeine],0.617 ± 0.065
6,COc1ccc(C(=O)NCc2ccc(OCCN(C)C)cc2)cc1OC [Itopride],0.475 ± 0.063
7,Cn1cnc([N+](=O)[O-])c1Sc1ncnc2[nH]cnc12 [Azathioprine],0.27 ± 0.0092

# System: E. coli TESEC Mtb Alr
# Experiment: as above
# Details: arabinose 100 nM; compound 0.1 mM; raw OD600 reference: median of DMSO wells 0.413, cell-free background 0.052
# Protocol: as §1
row,Structure (SMILES),growth
1,CN(C)CCN(Cc1ccc(Cl)cc1)c1ccccn1 [Chloropyramine hydrochloride],0.399 ± 0.0085
2,O=C1NCCN1CCN1CCC(c2cn(-c3ccc(F)cc3)c3ccc(Cl)cc23)CC1 [Sertindole],0.167 ± 0.2
3,O=C1NCC2(CCN(CCc3ccccc3)CC2)O1 [Fenspiride hydrochloride],0.415 ± 0.0097
4,CC(C)[C@H]1CC[C@H](C(=O)N[C@H](Cc2ccccc2)C(=O)O)CC1 [Nateglinide],0.22 ± 0.16
5,CCOC(=O)[C@H](CCc1ccccc1)N[C@@H](C)C(=O)N1CCC[C@H]1C(=O)O [Enalapril maleate],0.412 ± 0.011
6,CC1(C)O[C@@H]2[C@@H](CO[C@@]3(COS(N)(=O)=O)OC(C)(C)O[C@@H]23)O1 [Topiramate],0.4226 ± 0.0021
7,c1ccc2c(c1)CCCc1cc(NCCN3CCOCC3)nnc1-2,0.4087 ± 0.0033
8,CC[C@@H]1C(=O)OC[C@@H]1Cc1cncn1C [Pilocarpine nitrate],0.391 ± 0.0052
9,Cn1ccnc1S [Methimazole],0.405 ± 0.014
10,NC[C@H]1O[C@H](O[C@H]2[C@H](O)[C@@H](O[C@H]3O[C@H](CO)[C@@H](O)[C@H](N)[C@H]3O)[C@H](N)C[C@@H]2N)[C@H](N)C[C@@H]1O [Tobramycin],0.0513 ± 0.0001
11,O=C1C(CC[S+]([O-])c2ccccc2)C(=O)N(c2ccccc2)N1c1ccccc1 (configuration not stated) [Sulfinpyrazone],0.38 ± 0.0087
12,C=C1/C(=C\C=C2/CCC[C@]3(C)[C@@H]([C@H](C)CCCC(C)C)CC[C@@H]23)C[C@@H](O)C[C@@H]1O [Alfacalcidol],0.4206 ± 0.0018
13,C[C@H](O)C(=O)Nc1c(I)c(C(=O)NC(CO)CO)c(I)c(C(=O)NC(CO)CO)c1I [Iopamidol],0.397 ± 0.022
14,CCCCNc1cc(C(=O)O)cc(S(N)(=O)=O)c1Oc1ccccc1 [Bumetanide],0.426 ± 0.0046
15,CN(C)CCCOc1nn(Cc2ccccc2)c2ccccc12 [Benzydamine hydrochloride],0.404 ± 0.0075
16,CCn1nc(C(=O)O)c(=O)c2cc3c(cc21)OCO3 [Cinoxacin],0.0933 ± 0.016
17,CCCCOC(=O)c1ccc(N)cc1 [Butamben],0.36 ± 0.026
18,C#C[C@]1(O)CC[C@H]2[C@@H]3CCC4=CCCC[C@@H]4[C@H]3CC[C@@]21C [Lynestrenol],0.394 ± 0.0051
19,CCc1c2c(nc3ccc(OC(=O)N4CCC(N5CCCCC5)CC4)cc13)-c1cc3c(c(=O)n1C2)COC(=O)[C@]3(O)CC [Irinotecan hydrochloride trihydrate],0.401 ± 0.0022
20,CN(C)CCn1nnnc1SCC1=C(C(=O)O)N2C(=O)[C@@H](NC(=O)Cc3csc(N)n3)[C@H]2SC1 [Cefotiam hydrochloride],0.0473 ± 0.0012

row,Structure (SMILES),growth
1,O=S(=O)(O)c1cc(O)ccc1O [Ethamsylate],0.41 ± 0.015
2,NNC(=O)c1ccncc1 [Isoniazid],0.405 ± 0.0067
3,O=C(O)/C=C/c1ccc(Cn2ccnc2)cc1 [Ozagrel hydrochloride],0.397 ± 0.017
4,NCCC[C@H](N)CC(=O)N[C@H]1CNC(=O)[C@H]([C@H]2C[C@H](O)NC(N)=N2)NC(=O)/C(=C/NC(N)=O)NC(=O)[C@H](CO)NC(=O)[C@H](CO)NC1=O [Viomycin sulfate],0.226 ± 0.14
5,CC1CS(=O)(=O)CCN1/N=C/c1ccc([N+](=O)[O-])o1 (configuration not stated) [Nifurtimox],0.0469 ± 0.00035
6,CC(C)C(=O)Nc1ccc([N+](=O)[O-])c(C(F)(F)F)c1 [Flutamide],0.383 ± 0.036
7,Nc1ccc(S(=O)(=O)Nc2cnc3ccccc3n2)cc1 [Sulfaquinoxaline sodium salt],0.419 ± 0.0091
8,Cc1cnc(NC(=O)C2=C(O)c3ccccc3S(=O)(=O)N2C)s1 [Meloxicam],0.33 ± 0.04
9,CCCc1ncc(C[n+]2ccccc2C)c(N)n1 [Amprolium hydrochloride],0.407 ± 0.016
10,COc1cc(C(=O)OCCCN2CCCN(CCCOC(=O)c3cc(OC)c(OC)c(OC)c3)CC2)cc(OC)c1OC [Dilazep dihydrochloride],0.417 ± 0.012
11,CC(C)(O/N=C(\C(=O)N[C@@H]1C(=O)N2C(C(=O)[O-])=C(C[n+]3ccccc3)CS[C@H]12)c1csc(N)n1)C(=O)O [Ceftazidime pentahydrate],0.0467 ± 0.002
12,O=C(c1ccc(OCCN2CCCCC2)cc1)c1c(-c2ccc(O)cc2)sc2cc(O)ccc12 [Raloxifene hydrochloride],0.41 ± 0.007
13,CS(=O)(=O)c1ccc([C@@H](O)[C@@H](CO)NC(=O)C(Cl)Cl)cc1 [Thiamphenicol],0.301 ± 0.012
14,CN(C)CC/C=C1\c2ccccc2CSc2ccccc21 [Dosulepin hydrochloride],0.413 ± 0.013
15,CCOc1nc2cccc(C(=O)O)c2n1Cc1ccc(-c2ccccc2-c2nnn[nH]2)cc1 [Candesartan],0.415 ± 0.0062
16,CCc1cc(C(N)=S)ccn1 [Ethionamide],0.406 ± 0.0087
17,CN(C)CCCC1(c2ccc(F)cc2)OCc2cc(C#N)ccc21 (configuration not stated) [Citalopram Hydrobromide],0.4152 ± 0.0024
18,Cn1c(=O)c2c(ncn2C)n(C)c1=O [Caffeine],0.412 ± 0.0085
19,COc1ccc(C(=O)NCc2ccc(OCCN(C)C)cc2)cc1OC [Itopride],0.407 ± 0.015
20,Cn1cnc([N+](=O)[O-])c1Sc1ncnc2[nH]cnc12 [Azathioprine],0.312 ± 0.029
